Assay outcomes from PubChem.
beta cell repl: induces beta-cell replication in MIN6 cells; MIN6 cells proliferation, ATPlite luminescence, 48 h; cells starved in 0.2% serum; 100% = growth in 10% serum; AID 2380; proliferation, % at 10 µM; 330,000 compounds, 0.29% hits;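 active = compounds whose signal lies at least 3.5 SD above the mean of all wells on their plate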;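 also: 0% = DMSO-treated cells in low-serum medium and 100% = 10% serum control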
HTR5A ag ctr: counter-screen for OPRM1-OPRD1 agonists: human HTR5A agonism; P47898; HTR5A agonist assay, luminescence, cell-based; activation, % at 9.3 µM; 340,000 compounds, 0.61% hits; in the data active = activation mostly above about 9.5%, no sharp cut-off; inactive = mostly below about 7.6%;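 also: 0% = cells with vehicle only and 100% = reference agonist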
HTR5A inv ag: inverse agonist of human HTR5A in OPRM1-OPRD1 counter-screen; HTR5A cell line, luminescence, inverse agonism; inhibition, % at 9.3 µM; 340,000 compounds, 0.083% hits; AID 504634; in the data active = inhibition mostly above about 23%, no sharp cut-off; inactive = mostly below about 18%;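 also: 0% = cells with DMSO and 100% = no-cell wells with DMSO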
MOR-DOR ag-1: OPRM1-OPRD1 heterodimerization agonism. 340,000 compounds, 0.3% hits. P35372+P41143. activation, % at 9.3 µM. cells, luminescence;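 also: 0% = vehicle-treated cells and 100% = reference agonist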
MOR-DOR inv ag: mu-delta opioid heterodimer inverse agonism. inhibition, % at 9.3 µM. AID 504357. 340,000 compounds, 0.21% hits. P35372+P41143. cell-based MOR-DOR heterodimer luminescence; in the data active = inhibition above about 22%, passing the limit was not always enough;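 also: 0% = cells with DMSO and 100% = wells without cells with DMSO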
V-ATPase pH: yeast V-ATPase proton transport regulation by pHLuorin. S. cerevisiae, pHLuorin cytosolic pH fluorescence. response, % at 10 µM. 350,000 compounds, 0.37% hits. AID 504577; in the data active = response mostly above about 7.3%, no sharp cut-off; inactive = mostly below about 5.4%; also: actives read high
MOR-DOR ag-2: counter-screen for HTR5A agonists: OPRM1-OPRD1 heterodimerization agonism | 800 compounds, 13% hits | AID 504913 | activation, % at 9.3 µM | shares compounds with HTR5A ag ctr | U2OS counter-screen cells, complementation luminescence, 3 h
HTR5A ag conf: confirmation of human HTR5A agonists; 800 compounds, 17% hits; shares compounds with HTR5A ag ctr; activation, % at 9.3 µM; HTR5A agonist cell assay, luminescence; in the data active = activation above about 17%;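 also: 0% = cells with vehicle only and 100% = full reference agonist response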
Starred values were filed as active, the others as inactive; / = no result shown. This is a sample that favours compounds with a hit; in the whole collection about 1.7% have one here. Rule as the data show it, unless noted: active = activation above about 18%; inactive = the rest.

SMILES | beta cell repl | HTR5A ag ctr | HTR5A inv ag | MOR-DOR ag-1 | MOR-DOR inv ag | V-ATPase pH | MOR-DOR ag-2 | HTR5A ag conf
CN(Cc1ccccc1)C(=O)c1[nH]cnc1C(=O)Nc1nccs1 | -4 | -6 | 2 | 0 | 0 | -9 | / | /
CCC[C@H](CN[C@@H](CNC)[C@H](C)CC)NCCc1cc(C(F)(F)F)cc(C(F)(F)F)c1 | -9 | 7 | -9 | 14 | -74 | -1 | / | /
CCCCCCCCCCOC(=O)Cn1c(COc2ccc(OC)cc2)[n+](C)c2ccccc21 | -6 | 12* | -45 | 12 | -62 | 3 | -2 | -1
Cc1cccc(CSCCNC(=O)COc2ccc(Cl)cc2)c1 | -4 | 14* | 2 | 3 | -21 | 0 | -6 | -4
Cc1ccc(S(=O)(=O)CCC(=O)OCC(=O)N2c3ccccc3CC2C)cc1 (stereo not drawn) | -1 | 29* | -76 | 1 | -4 | -4 | 0 | 33*
NS(=O)(=O)c1ccc(NC(=O)Cn2ncc3c2-c2ccccc2OC3)cc1 | 0 | 19* | -57 | 5 | -28 | 1 | 0 | 4
Cc1ccccc1OCc1n(CC(=O)OC2CC(C)CCC2C(C)C)c2ccccc2[n+]1C (stereo not drawn) | -5 | 18* | -51 | 4 | -21 | 1 | 14 | 7
COc1cc(OC)cc(-c2nc3ccccc3c(=O)n2OC(=O)c2ccccc2C)c1 | 0 | 22* | -36 | 8 | -38 | 4 | 6 | 12
CCN(CC)CCNC(=O)c1ccc(NC(=O)c2ccc(S(=O)(=O)N3CCCC3)cc2)cc1 | / | 2 | -7 | 0 | 2 | 4 | / | /
O=C(N[C@@H](Cc1ccccc1)C(=O)OCc1ccccc1)c1nc[nH]c1C(=O)N1CCc2ccccc2C1 | -8 | 3 | -19 | 12 | -54 | 5 | / | /
CC(=O)c1ccc(S(=O)(=O)N2CCC(C(=O)Nc3ncc(C)s3)CC2)cc1 | 1 | 2 | -7 | -4 | 21 | 5 | / | /
COc1ccccc1N1CCN(C(=O)c2ccc(Cn3c(=O)[nH]c4ccsc4c3=O)cc2)CC1 | -1 | 16* | 9 | 0 | 1 | -7 | 0 | 12
CCN(C(=O)CSC1=Nc2ccccc2C2CC=NN12)C1CCS(=O)(=O)C1 (stereo not drawn) | 0 | 1 | -4 | -3 | 14 | -4 | / | /
COc1cc(OC)c(OC)cc1CNC(=O)c1ccc(S(=O)(=O)N2CCCCC2)cc1 | -2 | 3 | 9 | -3 | 10 | 2 | / | /
O=[N+]([O-])c1ccc(SCc2ccco2)cc1N1CCOCC1 | -1 | -2 | 5 | 0 | 2 | 0 | / | /
COc1ccc(C2C(C#N)=C3NC(=O)c4c(sc5c4CCCCC5)N3C3=C2C(=O)CC(C)(C)C3)cc1 (stereo not drawn) | -5 | 2 | -6 | 2 | -12 | -2 | / | /
CN(CC(=O)Nc1cccc(F)c1)C(=O)C1(c2ccccc2)CC1 | -2 | 14* | -7 | -3 | 11 | -1 | 3 | -1
COc1ccc2oc(=O)c(C(=O)N3CCc4ccccc43)cc2c1 | 2 | 15* | -6 | -1 | 4 | 1 | 3 | 6
Cc1ccc2nc3c(c(Nc4ccc5c(c4)OCCO5)c2c1)CCC3 | -6 | 41* | -190 | -2 | 10 | 0 | 2 | 60*
Cc1cc(C)cc(OC(=O)CCN2C(=O)C3C4C=CC(C5CC45)C3C2=O)c1 (stereo not drawn) | 3 | 6 | -16 | 1 | -8 | -4 | / | /
COc1ccc(S(=O)(=O)N(CC(=O)NCc2ccco2)c2ccccc2OC)cc1 | 1 | 17* | 3 | -1 | 8 | 1 | 3 | 2
CC(OC(=O)c1ccco1)C(=O)Nc1ccc(C(F)(F)F)cc1 (stereo not drawn) | -1 | 20* | -49 | -1 | 5 | -1 | 3 | -4
CCOC(=O)Cn1c(COc2ccccc2OC)[n+](C)c2ccccc21 | 1 | / | / | / | / | -1 | / | /
CCOC(=O)N1CCN(c2c(NCCCN(C)c3ccccc3)c(=O)c2=O)CC1 | -1 | -8 | 24 | 0 | -1 | 7 | / | /
O=C(CSc1nnc(-c2ccc(O)cc2)n1Cc1ccco1)c1cccs1 | -2 | -4 | 10 | -1 | 4 | -4 | / | /
CCN1C[C@@H]2[C@@H]3C(=O)N(Cc4ccccc4)C(=O)[C@@H]3[C@](C)(C1=O)N2C(=O)c1ccccc1 | / | 14 | -40 | -2 | 11 | 0 | / | /
